We go through eight molecules from PubChem BioAssay (NCI).

Assay in all cases: NCI-60 one-dose screen, 48 h (100 = growth as untreated, 0 = no growth, -100 = all killed)
Common to all, as to settings: 10 µM unless noted

For test [1], the system named is NCI-H23 lung.
The test system of test [2] is NCI-H226 lung.
Test [3] concerns NCI-H322M lung.
The test system of test [4] is HOP-62 NSCLC.
Test [5] deals with NCI-H460 lung.
Test [6] concerns HOP-92 NSCLC.
Test [7] has as its system NCI-H522 lung.
Test [8] has as its system A549/ATCC NSCLC.
Test [9] has as its system 786-0 renal.
The subject of test [10] is COLO 205 colon.
In test [11] the test system is DU-145 prostate.
Test [12] concerns MALME-3M melanoma.
In test [13] the test system is MDA-MB-231 breast.
Test [14] deals with RXF 393 renal.
Test [15] concerns SF-268 CNS.
For test [16], the system named is SF-539 CNS.
The subject of test [17] is M14 melanoma.
The test system of test [18] is K-562 leukemia.
For test [19], the system named is SF-295 CNS.
Test [20] has as its system UACC-257 melanoma.

This is part of a sample that, as a whole, favours compounds with a hit. Of some 83,000 tested, about 20% had one in any assay.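 Step 1: grow cells in 96-well plates. Step 2: add test compound at a single concentration. Step 3: incubate 48 h. Step 4: record percent growth.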 Values without a mark were called inactive. The source made the active and inactive calls. Rule for the calls: active = growth percent below 10; inactive = the rest.

`C=C1C(=O)O[C@H]2[C@H]1CC/C(COC(=O)NCc1ccccc1OC)=C\CC[C@@]1(C)O[C@@H]21`: the growth in test [1] was 73.6%; in test [2] it was 55.6%; in test [3] it was 93.2%; in [4], 77.1%; in test [5], 59.2%; in test [6] it was 32.6%. Moreover, the growth in test [7] is -73.6% (active); in [8] it was 71.6%; in [9], 7.8% (active); in test [10], -35.2% (active); in [11], 20.1%; in test [12] it was 68.8%. Also, the growth in [13] was 46.2%; in [14] it was 10%; in test [15], 53.1%; in test [16], 28.7%; in [17], 33%.
In the case of `COc1cc(C2NN=C3c4ccccc4CCC32)cc(OC)c1OC` (stereo not drawn), the growth in [1] is 73.4%; in test [2], 62.6%; in test [3], 88%; in [4] it was 82.3%; in [5], 91.3%; in [6], 62.4%. For the same molecule, the growth is 42% in [8]; 93.9% in test [9]; 89.3% in test [10]; 92.5% in [11]; 42.8% in test [18]; 48.6% in test [12]. In addition, the growth in test [13] was 48.4%; in test [14], 87.2%; in [15] it was 84%; in [19] it was 102%; in [16] it was 85.4%; in test [20] it was -36.4% (active).
As to `CN1C=CN(Cc2ccc(-c3ccccn3)nc2)[CH-]1.CN1C=CN(Cc2ccc(-c3ccccn3)nc2)[CH-]1.[Au+3]`, the growth in [1] is 36.3%; in test [2], 66.7%; in test [3], -3% (active); in [4] it was 61.6%; in test [5], 21.3%; in [6], 66.6%. The growth in [7] is 34.2%; in test [8], 45.2%; in test [9], 52.8%; in [10], 28.4%; in [18], 21.9%; in test [12], 21.5%. Also, the growth in test [13] is 28.1%; in test [14] it was 19.5%; in [15], 44.1%; in test [19], 17.3%; in test [16], 17.4%; in test [20] it was 2.13% (active). The growth in test [17] was 35.6%.
As to `COc1ccc2[nH]c(=O)c(/C=N/Nc3nc(-c4ccccc4)cs3)c(O)c2c1`, the growth in test [1] is 89.7%; in test [2], 66.6%; in [3], 18.2%; in test [4], 43%; in [5], 46.6%; in test [6], 94.7%. Also, the growth in [7] was 80.1%; in test [8], 57.3%; in test [10] it was 106%; in [11] it was 63.7%; in [18], 71.3%; in test [12] it was 84.5%. Moreover, the growth in test [13] was 57.5%; in test [14] it was 97.1%; in test [15], 56.4%; in test [19], 69.3%; in [16], 84.1%; in test [20] it was 98.8%. Further, the growth in test [17] was 75.2%.
For `NC(=S)N/N=C1\CCCC(C(F)(F)F)C1` (stereo not drawn), the growth in [1] was 101%; in test [2], 117%; in [3], 101%; in [4], 107%; in test [5], 109%; in [6] it was 96%. For the same molecule, the growth in test [7] was 94%; in test [8], 100%; in [9], 98.9%; in test [10], 114%; in [18] it was 46.3%; in [12] it was 104%. Moreover, the growth is 102% in test [13]; 123% in test [14]; 100% in test [19]; 101% in test [16]; 73.2% in test [20]; 95.6% in [17].
Regarding `C=CCn1cc(-c2nc3ccccc3s2)c2cc(-c3ccc4c5c(cccc35)C(=O)N(CCN3CCNCC3)C4=O)ccc21`, the growth in test [1] is 86.3%; in test [2] it was 63.9%; in [3], 97.5%; in test [4], 82.7%; in [5], 89%; in test [6], 72.1%. The growth in test [7] is 92.4%; in [8] it was 85%; in [10], 107%; in test [11], 101%; in test [18] it was -51.9% (active); in test [12], 55.2%. For the same molecule, the growth in [13] was 60.5%; in [14] it was 93.2%; in test [15], 89.9%; in test [19] it was 101%; in test [16], 91.1%; in [20] it was 102%. In addition, the growth in test [17] was 82%.
As for `C=C1CC2(OC1=O)C(=O)N(CCCN1C(=O)C3(CC(=C)C(=O)O3)c3ccccc31)c1ccccc12` (stereo not drawn), the growth is 57.6% in [1]; 78.7% in test [2]; 86.1% in [3]; 98.2% in test [4]; 44.3% in test [5]; -27% (active) in test [6]. The growth in test [8] is 83.1%; in [9] it was 20.1%; in test [10], -58.8% (active); in test [11] it was 37.4%; in [18] it was 5.21% (active); in [12], -48.5% (active). In addition, the growth in test [13] is -29.2% (active); in [14], -61.1% (active); in test [15] it was 70.6%; in [19], 82.1%; in test [16], 9.24% (active); in test [20], 30.4%. Besides, the growth in test [17] is 19.1%.
With `CCN(CC)CCC(CNc1ccnc2cc(Cl)ccc12)c1ccccc1` (stereo not drawn), the growth was 80.3% in test [1]; 63% in test [2]; 93.7% in [3]; 78.4% in test [4]; 67.7% in [5]; 21.1% in test [6]. In addition, the growth in test [8] is 70.4%; in test [9] it was 69.8%; in [10], -39% (active); in test [11], 89.4%; in [18] it was 2.5% (active); in test [12], -47.1% (active). For the same molecule, the growth in [13] was 43%; in test [14], -21% (active); in test [15], 78.3%; in test [19], -21.4% (active); in test [16], -15.2% (active); in test [20], -78.2% (active). The growth in test [17] is -83.9% (active).
